Experimental data taken from PubChem BioAssay.
Values without a mark were called inactive. For part of these data: Results with a measured potency or affinity are listed apart. Active and inactive are the calls of the source.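 The calls were made as follows, unless noted: active = calcium signal rise above buffer-control mean plus 5 SD in both duplicates, and also a hit in the primary screen; inactive = the rest.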

How the values were obtained:
[1] = test system: TRPC4 beta (transient receptor potential cation channel C4), mouse; experiment: TRPC4 cation channel opening, retest – cell-based, Fluo4 calcium, HEK293 TRPC4beta/mu-opioid, duplicates, 10 µM, confirmation (AID 2426;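 active = fluorescence ratio normalized to control raised more than 50% in primary screen plus both repeat runs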;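 as to activation: percent rise of integrated ratio over buffer wells lacking compound which define 0%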); details: Fluo4 calcium fluorescence, at 10 µM; stronger effect = higher value
[2] = test system: transient receptor potential cation channel C4 beta (TRPC4), mouse; experiment: TRPC4 cation channel opening, second retest – cell-based, second round, Fluo4, HEK293 TRPC4beta/mu-opioid, 1 µM, confirmation (AID 2461;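 active = primary screen active and over 50% activation in each of two duplicate runs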;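 as to activation: 0% = wells without test compound as baseline of integrated fluorescence ratio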); details: Fluo4 calcium fluorescence, at 1 µM; stronger effect = higher value
[3] = test system: TRPC4 (transient receptor potential cation channel C4 beta), mouse; experiment: potentiation of DAMGO EC20 TRPC4 response – cell-based, second round, Fluo-4, HEK293 TRPC4beta/mu-opioid, 1 µM, confirmation (AID 2554;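 active = primary screen hit whose fluorescence ratio, in both repeats, exceeds the weak agonist control mean by 3 SD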); details: DAMGO EC20, Fluo-4 calcium flux, at 1 µM; stronger effect = higher value
[4] = test system: TRPC4 beta (transient receptor potential cation channel C4), mouse; experiment: potentiation of DAMGO EC20 TRPC4 response – cell-based, Fluo-4, HEK293 TRPC4beta/mu-opioid, confirmation (AID 2555;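 active = primary screen hit whose calcium fluorescence ratio, in both repeats, exceeds the weak agonist control mean by 3 SD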); details: DAMGO EC20, Fluo-4 calcium flux, at 10 µM; stronger effect = higher value
[5] = molecular target: Short transient receptor potential channel 4 (Mus musculus) (UniProt Q9QUQ5); experiment: blockers of DAMGO-evoked TRPC4 calcium flux – cell-based, Fluo4, HEK293 TRPC4beta/mu-opioid, confirmation (AID 2636;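 active = calcium signal cut by more than 3 SD below the full-agonist control yet still positive, in both repeats and the earlier primary screen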); details: at 10 µM; stronger effect = higher value
Short transient receptor potential channel 4 (Mus musculus), sequence (Q9QUQ5 whole entry, looked up): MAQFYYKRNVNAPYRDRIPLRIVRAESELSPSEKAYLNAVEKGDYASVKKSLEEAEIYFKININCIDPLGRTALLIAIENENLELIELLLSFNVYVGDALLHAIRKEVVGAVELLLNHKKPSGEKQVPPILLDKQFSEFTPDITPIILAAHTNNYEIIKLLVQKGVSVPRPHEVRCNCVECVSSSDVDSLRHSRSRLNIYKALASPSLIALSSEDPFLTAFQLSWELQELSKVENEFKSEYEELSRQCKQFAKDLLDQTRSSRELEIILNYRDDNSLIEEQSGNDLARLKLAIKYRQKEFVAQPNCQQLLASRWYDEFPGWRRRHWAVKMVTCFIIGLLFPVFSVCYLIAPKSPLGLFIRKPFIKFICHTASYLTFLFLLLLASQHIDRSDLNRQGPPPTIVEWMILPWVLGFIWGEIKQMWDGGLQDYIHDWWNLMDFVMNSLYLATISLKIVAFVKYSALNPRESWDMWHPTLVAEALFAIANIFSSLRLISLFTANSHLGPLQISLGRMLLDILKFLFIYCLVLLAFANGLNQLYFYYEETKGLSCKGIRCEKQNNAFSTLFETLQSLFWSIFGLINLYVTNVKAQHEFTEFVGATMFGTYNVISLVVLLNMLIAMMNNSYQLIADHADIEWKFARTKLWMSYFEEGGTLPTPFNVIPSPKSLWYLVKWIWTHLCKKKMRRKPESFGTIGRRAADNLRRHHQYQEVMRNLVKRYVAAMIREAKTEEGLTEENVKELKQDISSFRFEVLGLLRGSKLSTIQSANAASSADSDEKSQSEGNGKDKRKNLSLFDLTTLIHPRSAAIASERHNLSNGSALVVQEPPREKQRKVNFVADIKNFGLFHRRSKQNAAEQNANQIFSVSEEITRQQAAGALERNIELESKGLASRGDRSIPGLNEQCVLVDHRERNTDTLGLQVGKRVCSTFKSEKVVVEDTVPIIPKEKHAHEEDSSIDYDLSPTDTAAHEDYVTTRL

[6] = molecular target: Short transient receptor potential channel 4 (Mus musculus) (UniProt Q9QUQ5); experiment: blockers of DAMGO-evoked TRPC4 calcium flux – cell-based, second round, Fluo4, HEK293 TRPC4beta/mu-opioid, 1 µM, confirmation (AID 2637;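 active = calcium signal ratio cut to more than 3 SD under the fully stimulated control mean yet still positive, in both repeats and the primary screen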;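 as to inhibition: percent of integrated ratio relative to wells lacking test compound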); details: at 1 µM; stronger effect = higher value
[7] = molecular target: Short transient receptor potential channel 4 (Mus musculus) (UniProt Q9QUQ5); experiment: potentiation of DAMGO-evoked TRPC4 calcium signal – cell-based, HEK293 TRPC4/mu-opioid, Fluo-4 calcium, EC20 DAMGO, dose response (AID 434941;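 active = earlier screen potentiator hit that boosts the TRPC4 ion channel at some dose, with a dose response; inactive = no potentiation, no dose response, or not a prior hit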;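 also: calcium entry triggered by an EC20 dose of DAMGO at the co-expressed mu-opioid receptor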)
[8] = molecular target: Short transient receptor potential channel 6 (Mus musculus) (UniProt Q61143); experiment: TRPC6 blockade by TRPC4 inhibitor hits – cell-based, HEK293, membrane potential dye, duplicate, selectivity assay for TRPC4 inhibitor project, confirmation (AID 434948;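 active = active in primary screen and both duplicates, each dropping signal beyond three positive-control SD with fluorescence still positive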); details: HEK293 TRPC6, membrane potential dye fluorescence, at 10 µM, stimulated with maximal-effect acetylcholine; stronger effect = higher value
Short transient receptor potential channel 6 (Mus musculus), sequence (Q61143 whole entry, looked up): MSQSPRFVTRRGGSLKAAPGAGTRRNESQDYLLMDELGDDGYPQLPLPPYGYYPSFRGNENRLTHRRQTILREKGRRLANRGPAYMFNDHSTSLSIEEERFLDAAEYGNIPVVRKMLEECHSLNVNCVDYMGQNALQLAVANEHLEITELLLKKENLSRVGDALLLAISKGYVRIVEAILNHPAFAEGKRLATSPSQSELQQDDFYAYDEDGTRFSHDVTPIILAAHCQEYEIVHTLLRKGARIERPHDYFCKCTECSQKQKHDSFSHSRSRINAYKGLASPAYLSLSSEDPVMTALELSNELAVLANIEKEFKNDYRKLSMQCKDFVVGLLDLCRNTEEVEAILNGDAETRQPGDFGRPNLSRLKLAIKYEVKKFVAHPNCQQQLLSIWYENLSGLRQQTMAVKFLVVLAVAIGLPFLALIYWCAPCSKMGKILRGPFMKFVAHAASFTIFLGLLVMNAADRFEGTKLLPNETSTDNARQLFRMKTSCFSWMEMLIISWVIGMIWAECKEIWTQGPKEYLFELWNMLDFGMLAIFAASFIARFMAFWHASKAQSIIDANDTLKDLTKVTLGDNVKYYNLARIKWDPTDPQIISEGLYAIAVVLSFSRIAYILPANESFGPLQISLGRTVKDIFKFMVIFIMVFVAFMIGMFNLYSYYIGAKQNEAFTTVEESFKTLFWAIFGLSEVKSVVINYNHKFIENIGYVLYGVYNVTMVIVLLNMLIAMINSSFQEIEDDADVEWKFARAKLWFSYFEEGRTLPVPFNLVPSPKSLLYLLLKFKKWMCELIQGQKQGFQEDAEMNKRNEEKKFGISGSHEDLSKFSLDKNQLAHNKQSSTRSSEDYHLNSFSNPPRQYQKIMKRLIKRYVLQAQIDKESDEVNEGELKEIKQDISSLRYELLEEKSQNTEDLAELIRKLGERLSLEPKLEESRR

[9] = molecular target: Short transient receptor potential channel 6 (Mus musculus) (UniProt Q61143); experiment: TRPC6 opening by TRPC4 activator hits – cell-based, HEK293, membrane potential dye, duplicate, selectivity assay for TRPC4 activator project, confirmation (AID 434950;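 active = membrane potential signal rise above negative control mean plus 3 SD in both duplicates, also active in the earlier TRPC4 screen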;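 as to activation: 0% = buffer only wells and 100% = acetylcholine maximal-effect wells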); details: HEK293 TRPC6, membrane potential fluorescence, at 10 µM; activation: stronger effect = higher value; outcome: activation
[10] = molecular target: Short transient receptor potential channel 6 (Mus musculus) (UniProt Q61143); experiment: positive modulators of mouse TRPC6 channel – HEK293 cells, membrane potential dye, duplicate, selectivity assay for TRPC4 potentiator project, confirmation (AID 434952;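 active = compound raising the membrane signal above positive-control mean plus 3 SD in both repeats, and a primary screen hit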); details: HEK293 TRPC6, membrane potential dye fluorescence, at 10 µM, maximal acetylcholine added after compound; stronger effect = higher value
[11] = molecular target: Short transient receptor potential channel 4 (Mus musculus) (UniProt Q9QUQ5); experiment: calcium flux activators in TRPC4/5HT1a cells, counter-screen for TRPC4 activator project, cell-based, second counter screen, HEK293 TRPC4/5HT1a, Fluo-4 (AID 434977); details: Fluo-4 calcium flux, at 10 µM; stronger effect = higher value;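 as to activation: plate controls were assay buffer for no effect and maximal serotonin response for full effect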
[12] = serotonin-gated TRPC4 signal block – cell-based, second counter screen, HEK293 TRPC4/5HT1a, Fluo-4, counter-screen for TRPC4 inhibitor project, confirmation (AID 434978;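 active = primary screen active whose calcium signal fell more than 3 SD beyond the full-serotonin control mean in both duplicate plates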;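 as to outcome: serotonin given first at submaximal then at maximal dose after compound preincubation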); details: Fluo-4 calcium flux, at 10 µM, serotonin added to trigger calcium flux; stronger effect = higher value
[13] = test system: TRPC4 (mouse), co-expressed with 5HT1a in HEK293; experiment: enhancement of serotonin-evoked TRPC4 response – cell-based, second counter screen, HEK293 TRPC4/5HT1a, Fluo-4, counter-screen for TRPC4 potentiator project, confirmation (AID 434979;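 active = signal rise over 3 SD above mean of control wells given weak agonist, in both repeats and first screen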); details: Fluo-4 calcium flux, at 10 µM, serotonin added at its EC20 dose; stronger effect = higher value
[14] = nonspecific calcium rise without TRPC4 – cell-based, HEK293 mu-opioid receptor line, counter-screen for TRPC4 activator project, confirmation (AID 449723;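 active = hit in primary screen, with calcium signal over 5 SD above buffer well mean in both duplicates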;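 also: counter screen cells carry the mu-opioid receptor alone and lack TRPC4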); details: HEK293 mu-opioid cells, Fluo-4 calcium fluorescence, at 10 µM; stronger effect = higher value
[15] = nonspecific potentiation of DAMGO calcium response – cell-based, HEK293 mu-opioid receptor line, counter-screen for TRPC4 allosteric potentiator project, confirmation (AID 449724;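 active = calcium signal rise more than 3 SD above the low-dose agonist control mean, in both duplicate plates and the primary screen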); details: HEK293 mu-opioid receptor cells, Fluo-4 calcium flux, at 10 µM, compound added before EC20 DAMGO stimulus; stronger effect = higher value

Compound: Cc1ccc(S(=O)(=O)Nc2cccc(C(=O)NCC(c3ccccc3)N(C)C)c2)cc1F (stereo not given)
- activation [1]: 84% (active)
- outcome [2]: inactive
- outcome [3]: inactive
- outcome [4]: inactive
- outcome [5]: inactive
- inhibition [6]: 78% (active)
- outcome [7]: inactive
- outcome [8]: inactive
- activation [9]: 37.5% (active)
- outcome [10]: inactive
- outcome [11]: inactive
- outcome [12]: inactive
- outcome [13]: inactive
- outcome [14]: inactive
- outcome [15]: inactive

Compound: CN(C)C1(CNC(=O)CC(NC(=O)c2ccccc2Cl)c2ccccc2)CCCCC1 (stereo not given)
- outcome [1]: inactive
- outcome [2]: inactive
- outcome [3]: inactive
- outcome [4]: inactive
- inhibition [5]: 88% (active)
- inhibition [6]: 78% (active)
- outcome [7]: inactive
- outcome [8]: inactive
- activation [9]: 44.5% (active)
- outcome [10]: inactive
- outcome [11]: inactive
- outcome [12]: inactive
- outcome [13]: inactive
- outcome [14]: inactive
- outcome [15]: inactive

Compound: CC1CC(C)(C)N(C(=O)CN2C(=O)c3ccccc3C2=O)c2ccccc21 (stereo not given)
- activation [1]: 149% (active)
- outcome [2]: inactive
- outcome [3]: inactive
- outcome [4]: inactive
- inhibition [5]: 73% (active)
- outcome [6]: inactive
- outcome [7]: inactive
- outcome [8]: inactive
- activation [9]: 51.5% (active)
- outcome [10]: inactive
- activation [11]: 23.1% (active)
- outcome [12]: inactive
- outcome [13]: inactive
- activation [14]: 62.6% (active)
- outcome [15]: inactive

Compound: Cc1c(C(=O)N(Cc2cccs2)C2CCS(=O)(=O)C2)oc2ccccc12 (stereo not given)
- outcome [1]: inactive
- outcome [2]: inactive
- outcome [3]: inactive
- outcome [4]: inactive
- inhibition [5]: 97% (active)
- outcome [6]: inactive
- outcome [7]: inactive
- outcome [8]: inactive
- activation [9]: 56.5% (active)
- outcome [10]: inactive
- outcome [11]: inactive
- outcome [12]: inactive
- outcome [13]: inactive
- outcome [14]: inactive
- outcome [15]: inactive

Compound: COc1ccc(C(CNC(=O)Cc2ccc3ccccc3c2)N(C)C)cc1 (stereo not given)
- activation [1]: 171% (active)
- activation [2]: 88% (active)
- outcome [3]: inactive
- outcome [4]: inactive
- outcome [5]: inactive
- inhibition [6]: 98% (active)
- outcome [7]: inactive
- outcome [8]: inactive
- activation [9]: 55.5% (active)
- outcome [10]: inactive
- outcome [11]: inactive
- outcome [12]: inactive
- outcome [13]: inactive
- outcome [14]: inactive
- outcome [15]: inactive

Compound: C/C(=N/NC(=O)c1ccc(Cn2cccn2)o1)c1cccc(NC(=O)c2ccncc2)c1
- activation [1]: 100% (active)
- outcome [2]: inactive
- outcome [3]: inactive
- outcome [4]: inactive
- inhibition [5]: 97% (active)
- outcome [6]: inactive
- outcome [7]: inactive
- outcome [8]: inactive
- activation [9]: 49% (active)
- outcome [10]: inactive
- activation [11]: 11.3% (active)
- outcome [12]: inactive
- outcome [13]: inactive
- outcome [14]: inactive
- outcome [15]: inactive

Compound: Cc1ccc(COn2c(-c3ccc(Cl)cc3Cl)nc3ncccc32)cc1
- outcome [1]: inactive
- outcome [2]: inactive
- outcome [3]: inactive
- outcome [4]: inactive
- outcome [5]: inactive
- outcome [6]: inactive
- outcome [7]: inactive
- outcome [8]: inactive
- activation [9]: 46% (active)
- outcome [10]: inactive
- outcome [11]: inactive
- outcome [12]: inactive
- outcome [13]: inactive
- outcome [14]: inactive
- outcome [15]: inactive

Compound: COc1ccc(Cl)cc1NC(=O)CNCC(c1ccccc1)N(C)C (stereo not given)
- outcome [1]: inactive
- outcome [2]: inactive
- outcome [3]: inactive
- outcome [4]: inactive
- inhibition [5]: 100% (active)
- inhibition [6]: 60% (active)
- outcome [7]: inactive
- outcome [8]: inactive
- activation [9]: 52.5% (active)
- outcome [10]: inactive
- outcome [11]: inactive
- outcome [12]: inactive
- outcome [13]: inactive
- outcome [14]: inactive
- outcome [15]: inactive

Compound: CN(C)CCCN(C(=O)c1ccc(S(=O)(=O)N(C)C)cc1)c1nc2ccc(F)cc2s1
- activation [1]: 59% (active)
- outcome [2]: inactive
- outcome [3]: inactive
- outcome [4]: inactive
- outcome [5]: inactive
- inhibition [6]: 37% (active)
- outcome [7]: inactive
- outcome [8]: inactive
- outcome [9]: inactive
- outcome [10]: inactive
- outcome [11]: inactive
- outcome [12]: inactive
- outcome [13]: inactive
- outcome [14]: inactive
- outcome [15]: inactive

Compound: COc1ccc(/C=C/C(=O)Nc2ccccc2C(=O)NCC(c2ccc(OC)cc2)N(C)C)cc1 (stereo not given)
- outcome [1]: inactive
- outcome [2]: inactive
- outcome [3]: inactive
- outcome [4]: inactive
- inhibition [5]: 101% (active)
- inhibition [6]: 81% (active)
- outcome [7]: inactive
- outcome [8]: inactive
- outcome [9]: inactive
- outcome [10]: inactive
- outcome [11]: inactive
- outcome [12]: inactive
- outcome [13]: inactive
- outcome [14]: inactive
- outcome [15]: inactive

Compound: CCOc1ccccc1N(CC(=O)N1CCOCC1)S(=O)(=O)c1ccccc1
- activation [1]: 155% (active)
- outcome [2]: inactive
- outcome [3]: inactive
- outcome [4]: inactive
- outcome [5]: inactive
- outcome [6]: inactive
- outcome [7]: inactive
- outcome [8]: inactive
- activation [9]: 56.5% (active)
- outcome [10]: inactive
- activation [11]: 94% (active)
- inhibition [12]: 16% (active)
- outcome [13]: inactive
- activation [14]: 74.4% (active)
- outcome [15]: inactive

Compound: OC(CNC1CCCc2ccccc21)COc1c(Cl)cccc1Cl (stereo not given)
- activation [1]: 86% (active)
- outcome [2]: inactive
- outcome [3]: inactive
- outcome [4]: inactive
- outcome [5]: inactive
- inhibition [6]: 52% (active)
- outcome [7]: inactive
- outcome [8]: inactive
- activation [9]: 101% (active)
- outcome [10]: inactive
- activation [11]: 9.49% (active)
- inhibition [12]: 35.9% (active)
- outcome [13]: inactive
- activation [14]: 14.8% (active)
- outcome [15]: inactive

Compound: COc1cccc(CNCc2ccccn2)c1OC
- outcome [1]: inactive
- activation [2]: 56% (active)
- outcome [3]: inactive
- outcome [4]: inactive
- outcome [5]: inactive
- outcome [6]: inactive
- outcome [7]: inactive
- outcome [8]: inactive
- activation [9]: 40% (active)
- outcome [10]: inactive
- outcome [11]: inactive
- outcome [12]: inactive
- outcome [13]: inactive
- outcome [14]: inactive
- outcome [15]: inactive

Compound: CN(C)C(CNC(=O)c1ccc2c(c1)S(=O)(=O)c1ccccc1C2=O)c1ccco1 (stereo not given)
- activation [1]: 142% (active)
- outcome [2]: inactive
- outcome [3]: inactive
- outcome [4]: inactive
- inhibition [5]: 67% (active)
- outcome [6]: inactive
- outcome [7]: inactive
- outcome [8]: inactive
- outcome [9]: inactive
- outcome [10]: inactive
- activation [11]: 42.8% (active)
- inhibition [12]: 29.5% (active)
- outcome [13]: inactive
- outcome [14]: inactive
- outcome [15]: inactive
